The results in this text go back to PubChem BioAssay (EPA / NIEHS).

Calls of active or inactive are those of the source. The calls were made as follows: active = hit-call score of the fitted dose curve at least 0.9, where 1 is the maximum; inactive = score below 0.9.

Read-out in experiment [1]: Matrix Metallopeptidase 9 (MMP9), MMP9 (gene 4318)
In words: BSK_KF3CT_MMP9: BioMAP Diversity Plus: KF3CT Assay for Matrix Metallopeptidase 9 (MMP9) Biomarker Activity (AID 2283074).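 As to AC50: MMP9 protein level quantified by ELISA in the co-culture.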 Conditions: primary human keratinocytes with fibroblasts; actives raise or lower the signal. In short, it runs like this:
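ELISA read-out of MMP-9 at 24 h post-dosing in a co-culture of human skin keratinocytes and foreskin fibroblasts. Gain or loss of signal was fitted in both directions against DMSO.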

Read-out in experiment [2]: urokinase plasminogen activator (uPA), PLAU (gene 5328)
In words: BSK_KF3CT_uPA: BioMAP Diversity Plus: KF3CT Assay for urokinase plasminogen activator (uPA) Biomarker Activity (AID 2283075). Conditions: primary human keratinocytes with fibroblasts; actives raise or lower the signal. In short, it runs like this:
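Skin co-culture (keratinocytes + foreskin fibroblasts), human primary; 24 h post-dose; uPA by ELISA; gain/loss fit vs DMSO baseline.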

Read-out in experiment [3]: CD40, CD40 (gene 958)
The experiment is described as follows: BSK_LPS_CD40: BioMAP Diversity Plus: LPS Assay for CD40 Biomarker Activity (AID 2283076). Conditions: primary human HUVEC with PBMC; actives raise or lower the signal. Put shortly:
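HUVEC plus PBMC co-culture stimulated with LPS; CD40 quantified by ELISA 24 h after compound dosing. Fitting was bidirectional relative to DMSO. SRB staining of parallel cultures flagged overt cytotoxicity.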

Read-out in experiment [4]: E-selectin (Homo sapiens) (UniProt P16581)
The experiment is described as follows: BSK_LPS_Eselectin: BioMAP Diversity Plus: LPS Assay for Eselectin Biomarker Activity (AID 2283077). The note with it: primary human HUVEC with PBMC; actives raise or lower the signal. Put shortly:
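Human umbilical vein endothelial cells co-cultured with PBMC under LPS stimulation; cell-surface E-selectin measured by ELISA 24 h after dosing. Change in either direction versus DMSO, with SRB total-protein staining in parallel cultures for cytotoxicity.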

Read-out in experiment [5]: Interleukin-8 (IL8), CXCL8 (gene 3576)
The experiment is described as follows: BSK_LPS_IL8: BioMAP Diversity Plus: LPS Assay for Interleukin-8 (IL8) Biomarker Activity (AID 2283078). The note with it: primary human HUVEC with PBMC; actives raise or lower the signal. Put shortly: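 Human umbilical vein endothelial cells co-cultured with PBMC, LPS-stimulated, exposed to compound for 24 h. IL-8 quantified by ELISA; fitted in both directions against DMSO, with SRB total-protein staining of parallel cultures for cytotoxicity.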

Experiment [6] is described as follows: BSK_LPS_SRB: Viability Assessment in the BioMAP Diversity Plus: LPS Assay (AID 2283079).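 Also: total protein by sulforhodamine B absorbance as a cytotoxicity measure; measured one day after compound addition.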 Conditions: primary human HUVEC with PBMC. Put shortly:
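Co-culture of human umbilical vein endothelial cells and PBMC, read 24 h after dosing. Total protein by 0.1% SRB staining after 10% TCA fixation, absorbance at 560 nm; bidirectional fit against DMSO.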

Read-out in experiment [7]: Monocyte Chemoattractant Protein-1 (MCP1), CCL2 (gene 6347)
The experiment is described as follows: BSK_LPS_MCP1: BioMAP Diversity Plus: LPS Assay for Monocyte Chemoattractant Protein-1 (MCP1) Biomarker Activity (AID 2283081).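 As to AC50: secreted MCP-1 protein quantified by ELISA in culture supernatant.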 Conditions: primary human HUVEC with PBMC; actives raise or lower the signal. In short, it runs like this:
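Human umbilical vein endothelial cells co-cultured with PBMC, LPS-stimulated; secreted MCP-1 measured by ELISA 24 h after compound addition. Bidirectional curve fitting against DMSO baseline; SRB total-protein staining in parallel cultures for cytotoxicity.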

Experiment [8] in a line: BSK_LPS_PGE2: BioMAP Diversity Plus: LPS Assay for Prostaglandin E2 (PGE2) Biomarker Activity (AID 2283082). Conditions: primary human HUVEC with PBMC; actives raise or lower the signal. Put shortly: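 PGE2 release measured by ELISA in an LPS-activated co-culture of human umbilical vein endothelial cells and peripheral blood mononuclear cells, read at 24 h post-dosing. DMSO served as baseline for bidirectional curve fitting.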

Read-out in experiment [9]: Macrophage colony-stimulating factor (MCSF), CSF1 (gene 1435)
In words: BSK_LPS_MCSF: BioMAP Diversity Plus: LPS Assay for Macrophage colony-stimulating factor (MCSF) Biomarker Activity (AID 2283083). Conditions: primary human HUVEC with PBMC; actives raise or lower the signal. In short, it runs like this: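 HUVEC–PBMC co-culture, M-CSF measured by ELISA 24 h after chemical dosing. Fitted in both directions relative to DMSO as negative control; overt cytotoxicity assessed by SRB total-protein staining in parallel cultures.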

Read-out in experiment [10]: Tissue Factor, F3 (gene 2152)
The experiment is described as follows: BSK_LPS_TissueFactor: BioMAP Diversity Plus: LPS Assay for Tissue Factor Biomarker Activity (AID 2283084). The note with it: primary human HUVEC with PBMC; actives raise or lower the signal. In short, it runs like this: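 Human umbilical vein endothelial cells co-cultured with PBMC were dosed with compound. Cell-surface CD142 was measured by ELISA 24 h later. Activity was fitted bidirectionally against DMSO, with SRB total-protein staining in parallel cultures for cytotoxicity.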

Read-out in experiment [11]: Tumor necrosis factor (Homo sapiens) (UniProt P01375)
The experiment is described as follows: BSK_LPS_TNFa: BioMAP Diversity Plus: LPS Assay for Tumour Necrosis Factor alpha (TNFa) Biomarker Activity (AID 2283085).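 As to AC50: TNFa protein level quantified by ELISA in the co-culture.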 The note with it: primary human HUVEC with PBMC; actives raise or lower the signal. Put shortly:
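TNFa was quantified by ELISA in LPS-activated co-cultures of human endothelial cells and PBMC, 24 h post-dosing. Both increases and decreases versus DMSO were fitted.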

Read-out in experiment [12]: CD38, CD38 (gene 952)
In words: BSK_SAg_CD38: BioMAP Diversity Plus: SAg Assay for CD38 Biomarker Activity (AID 2283087). The note with it: primary human HUVEC with PBMC; actives raise or lower the signal. Put shortly: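 CD38 quantified by ELISA (fluorescence) in a superantigen-activated endothelial cell–PBMC co-culture at 24 h post-dose. Activity fitted in both directions relative to DMSO; parallel SRB and Alamar Blue cytotoxicity read-outs.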

Read-out in experiment [13]: CD40, CD40 (gene 958)
In words: BSK_SAg_CD40: BioMAP Diversity Plus: SAg Assay for CD40 Biomarker Activity (AID 2283088). Conditions: primary human HUVEC with PBMC; actives raise or lower the signal. In short, it runs like this:
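HUVEC plus PBMC co-culture, superantigen-activated, with CD40 read by ELISA 24 h after dosing. Curves fitted in both directions against DMSO. Overt cytotoxicity checked by parallel SRB total-protein staining.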

Read-out in experiment [14]: CD69, CD69 (gene 969)
In words: BSK_SAg_CD69: BioMAP Diversity Plus: SAg Assay for CD69 Biomarker Activity (AID 2283089).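 As to AC50: cell surface CD69 protein quantified by ELISA with fluorescence detection.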 The note with it: primary human HUVEC with PBMC; actives raise or lower the signal. Put shortly: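 Values derive from bidirectional fitting relative to DMSO vehicle. Cells: umbilical vein endothelium plus peripheral blood mononuclear cells, treated 24 h before fluorescent ELISA for CD69.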

Read-out in experiment [15]: Monocyte Chemoattractant Protein-1 (MCP1), CCL2 (gene 6347)
In words: BSK_SAg_MCP1: BioMAP Diversity Plus: SAg Assay for Monocyte Chemoattractant Protein-1 (MCP1) Biomarker Activity (AID 2283090). The note with it: primary human HUVEC with PBMC; actives raise or lower the signal. Put shortly:
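Values derive from bidirectional fitting of ELISA-measured MCP1 against DMSO controls. Readings were taken 24 h after dosing human vascular endothelial cells co-cultured with peripheral blood mononuclear cells under superantigen stimulation.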

Read-out in experiment [16]: E-selectin (Homo sapiens) (UniProt P16581)
In words: BSK_SAg_Eselectin: BioMAP Diversity Plus: SAg Assay for Eselectin Biomarker Activity (AID 2283091). Conditions: primary human HUVEC with PBMC; actives raise or lower the signal. Put shortly: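 Human umbilical vein endothelial cells co-cultured with peripheral blood mononuclear cells, SAg system. E-selectin is measured by ELISA 24 h after dosing and fitted bidirectionally against DMSO. Cytotoxicity is checked by SRB staining of parallel cultures.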

Read-out in experiment [17]: Monokine induced gamma interferon (MIG), CXCL9 (gene 4283)
The experiment is described as follows: BSK_SAg_MIG: BioMAP Diversity Plus: SAg Assay for Monokine induced gamma interferon (MIG) Biomarker Activity (AID 2283092). The note with it: primary human HUVEC with PBMC; actives raise or lower the signal. In short, it runs like this: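 Values reflect bidirectional fitting of ELISA-measured MIG against DMSO vehicle, taken 24 h after dosing of a co-culture of human umbilical vein endothelial cells and peripheral blood mononuclear cells.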

The nature of experiment [18]: BSK_SAg_PBMCCytotoxicity: PBMC Cytotoxicity Assessment in the BioMAP Diversity Plus: SAg Assay (AID 2283093).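 Also: fitted both ways against DMSO so a hit may be loss or gain of signal.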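 As to AC50: PBMC superantigen activated with SEB plus TSST-1 one hour after compound addition.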 The note with it: primary human HUVEC with PBMC. Put shortly: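 PBMC viability by Alamar Blue reduction, fluorescence read at 546/580 nm after 6 h dye exposure. Cells were dosed 1 h before SEB plus TSST-1 activation (20 ng/mL final each), then held 90 h; endothelial/PBMC human co-culture.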

Sequence of E-selectin (Homo sapiens) (P16581 whole entry, looked up): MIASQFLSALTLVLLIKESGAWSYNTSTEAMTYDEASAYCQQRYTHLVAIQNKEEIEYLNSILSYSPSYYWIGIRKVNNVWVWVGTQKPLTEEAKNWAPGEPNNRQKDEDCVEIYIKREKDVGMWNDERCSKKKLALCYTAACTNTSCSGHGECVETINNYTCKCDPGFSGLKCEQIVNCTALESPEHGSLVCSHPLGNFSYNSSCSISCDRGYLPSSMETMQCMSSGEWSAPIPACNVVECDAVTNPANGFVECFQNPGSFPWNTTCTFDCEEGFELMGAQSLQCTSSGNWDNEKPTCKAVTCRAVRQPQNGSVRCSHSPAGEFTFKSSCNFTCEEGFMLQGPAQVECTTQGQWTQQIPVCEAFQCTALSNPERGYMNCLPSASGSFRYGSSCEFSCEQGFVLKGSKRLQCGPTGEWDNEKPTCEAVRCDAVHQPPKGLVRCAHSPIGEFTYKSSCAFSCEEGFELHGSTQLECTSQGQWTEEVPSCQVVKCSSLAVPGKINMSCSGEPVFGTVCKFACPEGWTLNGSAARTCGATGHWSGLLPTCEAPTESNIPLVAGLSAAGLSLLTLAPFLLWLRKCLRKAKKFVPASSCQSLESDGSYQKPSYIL
Sequence of Tumor necrosis factor (Homo sapiens) (P01375 whole entry, looked up): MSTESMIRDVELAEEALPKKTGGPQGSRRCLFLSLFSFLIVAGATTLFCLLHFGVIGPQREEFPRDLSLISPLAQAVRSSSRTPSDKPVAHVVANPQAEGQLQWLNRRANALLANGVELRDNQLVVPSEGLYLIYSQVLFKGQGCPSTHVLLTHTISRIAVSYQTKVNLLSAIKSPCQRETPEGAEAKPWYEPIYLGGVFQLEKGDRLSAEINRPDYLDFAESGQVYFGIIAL

For orientation: AC50 means the concentration giving half of the maximal activity seen. As for `CC(C)CCCCCCOC(=O)c1ccccc1C(=O)OCCCCCCC(C)C`, the result in [1], in [2], in experiment [3], in experiment [4], in [5] and in [6] was inactive. For the same compound, the outcome in experiment [7], in [8], in [9], in experiment [10], in [11] and in [12] was inactive. Besides, the outcome in experiment [13], in experiment [14], in experiment [15], in experiment [17] and in [18] was inactive. Besides, the AC50 in experiment [16] was 0.016 µM (active).

As to `O=S(=O)(c1ccc(Cl)cc1)c1ccc(Cl)cc1`, the outcome in experiment [1], in experiment [2], in experiment [3], in experiment [4], in [5] and in experiment [6] was inactive. The result in experiment [7], in experiment [8], in [9], in experiment [10], in [11] and in experiment [12] was inactive. Also, the outcome in experiment [13], in experiment [14], in experiment [15], in experiment [16], in experiment [17] and in experiment [18] was inactive.

In the case of `O=C(OC1CCCCC1)c1ccccc1C(=O)OC1CCCCC1`, the AC50 in experiment [1] is 9.72 µM (active); in experiment [3] it was 15.5 µM (active); in [4] it was 20.9 µM (active); in experiment [5] it was 20.9 µM (active); in experiment [6] it was 20.9 µM (active); in [7], 27.9 µM (active). Further, the AC50 is 14.6 µM (active) in experiment [9]; 20.9 µM (active) in experiment [10]; 26.5 µM (active) in experiment [11]; 33.3 µM (active) in experiment [12]; 20.9 µM (active) in experiment [13]; 26.2 µM (active) in experiment [14]. Besides, the AC50 was 27.8 µM (active) in experiment [15], 29.8 µM (active) in experiment [16], 29.8 µM (active) in experiment [17] and 20.9 µM (active) in experiment [18]. For the same compound, the outcome in experiment [2] and in experiment [8] was inactive.

As to `CCSC(C)CC1CC(=O)C(C(CC)=NOC/C=C/Cl)=C(O)C1` (configuration not stated), the result in experiment [1], in [2], in [3], in experiment [4], in experiment [6] and in [7] was inactive. The outcome in experiment [8], in [9], in experiment [10], in experiment [11], in experiment [12] and in [13] was inactive. In addition, the result in [14], in experiment [15], in experiment [16], in experiment [17] and in [18] was inactive. Also, the half-maximal activity concentration (AC50) in experiment [5] was 0.0903 µM (active).
